PubChem BioAssay (NCI)
The panel holds about 83,000 compounds, 20% with a hit somewhere; the sample as a whole holds those more often.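 Cells were grown in 96-well plates and exposed to the test compound at a single concentration for 48 hours; results are reported as percent growth, with values below 10 considered active.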 Activity calls are given as the source filed them.

How the values were obtained:
Test in all cases: NCI-60 one-dose screen, 48 h (100 = growth as untreated, 0 = no growth, -100 = all killed)
Settings in all cases: 10 µM unless noted
SK-MEL-2 melanoma = system: SK-MEL-2 melanoma
EKVX NSCLC = system: EKVX NSCLC
SN12C renal = system: SN12C renal
UO-31 renal = system: UO-31 renal
TK-10 renal = system: TK-10 renal
ACHN renal = system: ACHN renal
CAKI-1 renal = system: CAKI-1 renal
CCRF-CEM leukemia = system: CCRF-CEM leukemia
MOLT-4 leukemia = system: MOLT-4 leukemia
RPMI-8226 leukemia = system: RPMI-8226 leukemia
OVCAR-8 ovarian = system: OVCAR-8 ovarian
OVCAR-5 ovarian = system: OVCAR-5 ovarian
OVCAR-4 ovarian = system: OVCAR-4 ovarian
IGROV1 ovarian = system: IGROV1 ovarian
OVCAR-3 ovarian = system: OVCAR-3 ovarian
HS 578T breast = system: HS 578T breast
NCI/ADR-RES ovarian = system: NCI/ADR-RES ovarian
SK-OV-3 ovarian = system: SK-OV-3 ovarian
A498 renal = system: A498 renal
SR leukemia = system: SR leukemia

Measured: growth

CC(C)(C)c1cc(C(C)(C)C)cc(S(=O)(=O)Nc2cc3ccccc3cc2C(=O)NCCN)c1
active: RPMI-8226 leukemia -5.61% | OVCAR-8 ovarian 5.01%
inactive: SK-MEL-2 melanoma 62.3% | EKVX NSCLC 89.5% | SN12C renal 46.6% | UO-31 renal 53.2% | TK-10 renal 78.8% | ACHN renal 70.9% | CAKI-1 renal 64% | CCRF-CEM leukemia 57.7% | MOLT-4 leukemia 77% | OVCAR-5 ovarian 94.8% | OVCAR-4 ovarian 70.6% | IGROV1 ovarian 62.3% | OVCAR-3 ovarian 70.5% | HS 578T breast 73.2% | NCI/ADR-RES ovarian 82%

CC(C)c1c(C(=O)c2ccccc2)c(-c2ccccc2)c(-c2ccc(F)cc2)n1CC[C@@H](O)C[C@@H](O)CC(=O)O
inactive: SK-MEL-2 melanoma 36.2% | EKVX NSCLC 68.2% | SN12C renal 31.9% | UO-31 renal 72% | TK-10 renal 116% | ACHN renal 25.3% | CAKI-1 renal 21.6% | CCRF-CEM leukemia 81.4% | MOLT-4 leukemia 87.6% | OVCAR-8 ovarian 49.6% | OVCAR-5 ovarian 88.2% | OVCAR-4 ovarian 87.5% | SK-OV-3 ovarian 84.5% | IGROV1 ovarian 39.5% | OVCAR-3 ovarian 83.9% | HS 578T breast 17.1% | NCI/ADR-RES ovarian 48.9%

CCN1CCN(c2nc(NCCCNc3ccnc4cc(Cl)ccc34)c3ccccc3n2)CC1
active: SK-MEL-2 melanoma -10.5% | UO-31 renal -5.29% | ACHN renal 5.28% | SR leukemia -33.3% | RPMI-8226 leukemia -10%
inactive: EKVX NSCLC 63.1% | SN12C renal 48.2% | TK-10 renal 42.3% | A498 renal 81% | CCRF-CEM leukemia 12.2% | MOLT-4 leukemia 13.6% | OVCAR-8 ovarian 16.6% | OVCAR-5 ovarian 55.1% | OVCAR-4 ovarian 48% | SK-OV-3 ovarian 60% | IGROV1 ovarian 59.3% | OVCAR-3 ovarian 54% | HS 578T breast 78.8% | NCI/ADR-RES ovarian 92.6%

Cc1cc(N2CCOCC2)nc(N[C@@H]2CCC[C@H](Nc3ccnc4cc(Cl)ccc34)C2)n1
active: SK-MEL-2 melanoma -71.5% | UO-31 renal -84.5% | TK-10 renal -68.7% | ACHN renal -61.7% | CCRF-CEM leukemia -10.4% | MOLT-4 leukemia 2.9% | SR leukemia -36.9% | RPMI-8226 leukemia -45.6% | OVCAR-8 ovarian 5.36% | HS 578T breast -11.1%
inactive: EKVX NSCLC 49.9% | SN12C renal 22.7% | A498 renal 35.1% | OVCAR-5 ovarian 49.4% | OVCAR-4 ovarian 35.5% | SK-OV-3 ovarian 64.4% | IGROV1 ovarian 26.4% | OVCAR-3 ovarian 22.6% | NCI/ADR-RES ovarian 18.2%

O=[N+]([O-])c1ccc2c(c1)Cc1cc(F)ccc1-2
inactive: SK-MEL-2 melanoma 126% | EKVX NSCLC 68.7% | SN12C renal 99% | UO-31 renal 88.8% | TK-10 renal 96.8% | ACHN renal 103% | CAKI-1 renal 96.4% | CCRF-CEM leukemia 81.9% | MOLT-4 leukemia 94.1% | RPMI-8226 leukemia 89.3% | OVCAR-8 ovarian 103% | OVCAR-5 ovarian 96.6% | OVCAR-4 ovarian 91.7% | SK-OV-3 ovarian 99.1% | IGROV1 ovarian 105% | OVCAR-3 ovarian 113% | HS 578T breast 95.6% | NCI/ADR-RES ovarian 106%

COc1cccc(NC(=O)c2sc3nc(C)c(C(C)=O)cc3c2N)c1
inactive: SK-MEL-2 melanoma 24.5% | EKVX NSCLC 56.4% | SN12C renal 55.9% | UO-31 renal 75.2% | TK-10 renal 55.7% | ACHN renal 63.3% | A498 renal 17.2% | CCRF-CEM leukemia 51.6% | MOLT-4 leukemia 44.9% | SR leukemia 19% | RPMI-8226 leukemia 52.2% | OVCAR-8 ovarian 63.5% | OVCAR-5 ovarian 112% | OVCAR-4 ovarian 63.7% | SK-OV-3 ovarian 25.2% | IGROV1 ovarian 59.7% | OVCAR-3 ovarian 17.8% | HS 578T breast 43.3% | NCI/ADR-RES ovarian 34.1%

COc1cc(-c2nn(-c3ccc(C(=O)O)cc3)cc2C(=O)O)ccc1O
inactive: SK-MEL-2 melanoma 88.1% | EKVX NSCLC 76.4% | SN12C renal 81.4% | UO-31 renal 56.1% | TK-10 renal 122% | ACHN renal 44.8% | A498 renal 97.9% | CCRF-CEM leukemia 67.9% | MOLT-4 leukemia 90% | SR leukemia 32.9% | RPMI-8226 leukemia 88.2% | OVCAR-8 ovarian 73.2% | OVCAR-5 ovarian 110% | OVCAR-4 ovarian 83.8% | SK-OV-3 ovarian 74.3% | IGROV1 ovarian 81% | OVCAR-3 ovarian 42.8% | HS 578T breast 76.5% | NCI/ADR-RES ovarian 29.7%

Cc1cc(N2CCCCC2)nc(NC2CCCC(Nc3ccnc4cc(Cl)ccc34)C2)n1 (stereo unspecified)
active: SK-MEL-2 melanoma -77% | EKVX NSCLC 7.48% | SN12C renal -74.9% | UO-31 renal -99% | TK-10 renal -61.8% | ACHN renal -86.2% | A498 renal -29% | CCRF-CEM leukemia -17.8% | MOLT-4 leukemia -28.2% | SR leukemia -53.5% | RPMI-8226 leukemia -52.4% | OVCAR-8 ovarian -82.9% | OVCAR-4 ovarian -38.8% | SK-OV-3 ovarian -71.7% | IGROV1 ovarian -33% | OVCAR-3 ovarian -69% | HS 578T breast -48.6% | NCI/ADR-RES ovarian -41.8%
inactive: OVCAR-5 ovarian 11.2%

COc1ccc(O)c(N=Nc2nccs2)c1
active: CCRF-CEM leukemia 3.48% | MOLT-4 leukemia 7.26%
inactive: SK-MEL-2 melanoma 91.6% | EKVX NSCLC 54.3% | SN12C renal 99.4% | UO-31 renal 61.1% | TK-10 renal 106% | ACHN renal 28.7% | A498 renal 88.4% | SR leukemia 13.4% | RPMI-8226 leukemia 25.3% | OVCAR-8 ovarian 52.1% | OVCAR-5 ovarian 120% | OVCAR-4 ovarian 37.1% | SK-OV-3 ovarian 85.2% | IGROV1 ovarian 70.2% | OVCAR-3 ovarian 39.9% | HS 578T breast 103% | NCI/ADR-RES ovarian 53.6%
